Reference: PubChem BioAssay (Tox21)
Results filed as inconclusive are left out. The source made the active and inactive calls. Unless noted, the call rests on the fitted dose curve; in most records, active means well fitted curve in the direction sought with a large enough effect in the repeat runs; inconclusive means weak or mixed curves; inactive means no such curve, though single readings can be large; an effect the other way counts as inactive or inconclusive.

How the values were obtained:
[1] = biological target: Retinoic acid receptor RXR-alpha (Homo sapiens) (UniProt P19793); assay: qHTS assay to identify small molecule agonists of the RXR signaling pathway (AID 1159527; calls by dose curve; further: nearly all actives have a fitted effect of over 35% in size); settings: HEK293T RXRa-UAS-bla, beta-lactamase ratio, 16 h; series mostly up to 76.8 µM
Chain of Retinoic acid receptor RXR-alpha (Homo sapiens) (P19793 whole entry, looked up): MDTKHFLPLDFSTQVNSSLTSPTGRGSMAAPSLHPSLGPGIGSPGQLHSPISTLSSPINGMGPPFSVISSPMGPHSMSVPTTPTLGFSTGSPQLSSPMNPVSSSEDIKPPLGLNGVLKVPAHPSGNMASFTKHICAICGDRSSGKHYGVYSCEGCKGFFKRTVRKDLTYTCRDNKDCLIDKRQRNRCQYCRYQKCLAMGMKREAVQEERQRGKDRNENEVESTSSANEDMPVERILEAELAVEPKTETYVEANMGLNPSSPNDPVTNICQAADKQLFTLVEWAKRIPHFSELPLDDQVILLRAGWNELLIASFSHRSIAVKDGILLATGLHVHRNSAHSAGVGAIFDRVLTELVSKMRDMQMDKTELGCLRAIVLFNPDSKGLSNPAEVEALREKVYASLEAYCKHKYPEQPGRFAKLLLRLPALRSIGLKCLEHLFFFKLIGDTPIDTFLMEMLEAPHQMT
How it was run: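 Read-out: beta-lactamase FRET ratio (405 nm excitation, 460 and 530 nm emission) after 2 hr substrate loading at room temperature. Cells were RXR-alpha-UAS-bla HEK 293T treated with compounds for 16 hr in 2% charcoal-stripped FBS medium.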

[2] = qHTS assay to identify small molecule agonists of the RXR signaling pathway - cell viability counter screen (AID 1159529); settings: RXR-alpha-bla HEK293T viability, CellTiter-Glo, 16 h; series mostly up to 76.8 µM; further: nearly all actives have a fitted effect of over 50% in size
How it was run: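 HEK 293T RXRa-bla cells, 2% CS-FBS; 5 h settle; cpd 16 h 37 C, 5% CO2; CellTiter-Glo 30 min RT, luminescence. Tetraoctyl ammonium bromide as positive control.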

[3] = qHTS assay to identify small molecule antagonists of the retinoid acid receptor (RAR) signaling pathway - cell viability counter screen (AID 1159551); settings: C3RL4 cells viability, ATP luminescence (CellTiter-Glo), 6 h; series mostly up to 92.4 µM; further: nearly all actives have a fitted effect of over 35% in size
How it was run: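 Following overnight attachment, C3RL4 reporter cells received DMSO-dissolved compounds and then retinol (1 uM final). Six hours later at 37 C, ATP content was measured by CellTiter-Glo luminescence.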

[4] = qHTS assay to identify small molecule antagonists of the retinoic acid receptor (RAR) signaling pathway (AID 1159552; further: nearly all actives have a fitted effect of over 50% in size); settings: C3RL4 RARE luciferase reporter, retinol-stimulated, 6 h; series mostly up to 92.4 µM
How it was run: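 Cells of the C3RL4 line were seeded, incubated overnight, then dosed with compounds in DMSO followed immediately by retinol (1 uM final). Six hours later luciferase detection reagent went in; signal was measured after 30 min at RT.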

[5] = qHTS assay to identify small molecule antagonists of the estrogen related receptor (ERR) signaling pathway from Tox21 library - cell viability counter screen (AID 1224834); settings: ERR reporter cells viability, CellTiter-Fluor, 17.5 h; series mostly up to 92.4 µM; further: nearly all actives have a fitted effect of over 30% in size
How it was run: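 Viability readout (CellTiter-Fluor fluorescence, 30 min at 37 C) multiplexed with the ERR assay; cells treated 17.5 h at 37 C with compounds delivered in DMSO.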

[6] = biological target: Luciferin 4-monooxygenase (Photinus pyralis) (UniProt P08659); assay: qHTS assay to identify small molecule inhibitors of firefly luciferase (AID 1224835); further: nearly all actives have a fitted effect of over 25% in size; settings: purified P. pyralis luciferase, luminescence inhibition; series mostly up to 115 µM
Chain of Luciferin 4-monooxygenase (Photinus pyralis) (P08659 whole entry, looked up): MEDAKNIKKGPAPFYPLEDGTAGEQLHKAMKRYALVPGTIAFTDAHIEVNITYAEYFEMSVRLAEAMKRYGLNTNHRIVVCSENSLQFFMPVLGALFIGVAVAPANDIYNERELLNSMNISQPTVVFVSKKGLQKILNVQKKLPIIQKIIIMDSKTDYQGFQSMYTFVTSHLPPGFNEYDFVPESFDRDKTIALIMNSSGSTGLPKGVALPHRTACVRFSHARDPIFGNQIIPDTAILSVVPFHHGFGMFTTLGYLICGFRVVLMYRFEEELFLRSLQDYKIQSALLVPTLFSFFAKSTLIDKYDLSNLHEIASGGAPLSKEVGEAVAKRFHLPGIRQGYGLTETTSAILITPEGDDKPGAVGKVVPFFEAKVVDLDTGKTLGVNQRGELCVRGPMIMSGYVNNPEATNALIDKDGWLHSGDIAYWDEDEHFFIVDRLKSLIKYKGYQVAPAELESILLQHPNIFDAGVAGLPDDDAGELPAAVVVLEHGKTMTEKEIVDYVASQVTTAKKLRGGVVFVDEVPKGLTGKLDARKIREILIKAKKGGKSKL
How it was run: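 Inhibition of purified Photinus luciferase is measured by luminescence. Substrate levels (D-luciferin, ATP) sit at their KM values. Each compound is tested in a concentration series.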

[7] = qHTS assay to identify small molecule antagonists of the constitutive androstane receptor (CAR) signaling pathway - cell viability counter screen (AID 1224837); settings: HepG2-CYP2B6-hCAR viability, CellTiter-Fluor, 23 h, co-treated with 50 nM CITCO; series mostly up to 92.4 µM; further: nearly all actives have a fitted effect of over 45% in size
How it was run: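 Fluorescence from CellTiter-Fluor served as the viability signal. Human hepatoma HepG2 cells stably bearing hCAR and CYP2B6-2.2kb received compound plus CITCO (50 nM final) for 23 hr.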

[8] = biological target: Nuclear receptor subfamily 1 group I member 3 (Homo sapiens) (UniProt Q14994); assay: qHTS assay to identify small molecule antagonists of the constitutive androstane receptor (CAR) signaling pathway (AID 1224838); settings: HepG2-CYP2B6-hCAR luciferase, CITCO-stimulated, 24 h; series mostly up to 92.4 µM;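 further: HepG2 cells stably expressing hCAR with CYP2B6 luciferase reporter stimulated by CITCO; nearly all actives have a fitted effect of over 40% in size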
Chain of Nuclear receptor subfamily 1 group I member 3 (Homo sapiens) (Q14994 whole entry, looked up): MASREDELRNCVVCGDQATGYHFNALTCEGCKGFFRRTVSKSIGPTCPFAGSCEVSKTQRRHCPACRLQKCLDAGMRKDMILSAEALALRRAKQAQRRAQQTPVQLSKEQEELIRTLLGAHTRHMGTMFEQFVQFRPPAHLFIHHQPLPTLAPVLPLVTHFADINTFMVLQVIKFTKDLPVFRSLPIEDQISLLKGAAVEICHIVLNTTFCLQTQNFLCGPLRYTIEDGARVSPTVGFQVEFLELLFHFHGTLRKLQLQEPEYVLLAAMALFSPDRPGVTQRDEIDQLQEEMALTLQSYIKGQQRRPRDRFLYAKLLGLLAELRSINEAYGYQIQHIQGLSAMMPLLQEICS
How it was run: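 Quantitative HTS in double-stable HepG2-CYP2B6-hCAR cells. After 4 h plating, cells get compound (15 concentrations) and CITCO at 50 nM final, incubate 24 h at 37 C, then ONE-Glo luminescence is read.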

[9] = qHTS assay to identify small molecule agonists of the constitutive androstane receptor (CAR) signaling pathway - cell viability counter screen (AID 1224836); settings: HepG2-CYP2B6-hCAR viability, CellTiter-Fluor, 23 h, PK11195 added to every well; series mostly up to 92.4 µM; further: nearly all actives have a fitted effect of over 45% in size
How it was run: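 HepG2-CYP2B6-hCAR, 2500 cells/well, 4 h pre-incubation; cpd 15 conc + PK11195 0.75 uM final; 23 h, 37 C/5% CO2; CellTiter-Fluor, fluorescence.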

[10] = qHTS assay to identify small molecule agonists of the retinoic acid receptor (RAR) signaling pathway (AID 1159553); settings: C3RL4 RARE luciferase reporter, agonist, 6 h; series mostly up to 73.3 µM
How it was run: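 Cell line C3RL4, RARE luciferase reporter. Treatment: compounds in DMSO, 6 hr, 37 C, 5% CO2, after overnight plating. Detection: luminescence, 30 min RT after reagent.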

Measured: Potency

COC(C)(OC)OC
not listed: [9] | [10]
inactive: all other assays above

CCCCCc1cccc(=O)o1
not listed: [10]
inactive: all other assays above

CC1(C)[C@H]2CC[C@](C)(C2)[C@H]1O
not listed: [10]
inactive: all other assays above

COC(=O)/C=C\C(=O)O
not listed: [10]
inactive: all other assays above

C/C(CC(C)C)=N\O
not listed: [10]
inactive: all other assays above

CC(S)C(C)S (stereo unspecified)
not listed: [10]
inactive: all other assays above

CC(Oc1cc(Cl)ccc1Cl)C(=O)O (stereo unspecified)
not listed: [9]
inactive: all other assays above

CCCSSCCC
not listed: [9] | [10]
inactive: all other assays above

O=C1CCC(=O)N1Cl
not listed: [9]
inactive: all other assays above

CCCCOCC(C)O (stereo unspecified)
not listed: [9]
inactive: all other assays above

CCCCCC(C)O (stereo unspecified)
not listed: [10]
inactive: all other assays above

CC(=O)O[Si](C)(OC(C)=O)OC(C)=O
not listed: [10]
inactive: all other assays above

CC(C)Cn1cnc2c1c(=O)n(C)c(=O)n2C
not listed: [3] | [8] | [9]
inactive: all other assays above

O=NN(CCCl)C(=O)NC1CCCCC1
not listed: [3]
inactive: all other assays above

c1ccc2cnccc2c1
not listed: [3]
inactive: all other assays above

O=C(CN1CCNCC1)NC1CCCCC1
not listed: [3]
inactive: all other assays above

C=CC/C=C/C
not listed: [1] | [8]
inactive: all other assays above

O=C(CCCl)NCCc1ccccc1
not listed: [3] | [10]
inactive: all other assays above

COC(=O)c1cc(Cl)cc(Cl)c1
not listed: [3]
inactive: all other assays above

CCCCCCCCCCCCCCC(=O)NC(CO)CCCCCCCCCCCCCC (stereo unspecified)
not listed: [3] | [9]
inactive: all other assays above

CC(=O)CC(=O)Nc1ccc(C)cc1C
not listed: [3] | [9]
inactive: all other assays above
